According to PubChem BioAssay (NCI):
Compounds without any hit were thinned out: in the full panel of roughly 83,000, 20% have a hit.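 Plates (96-well) were seeded with cells, treated with compound at one concentration, and incubated for 48 hours before percent growth was determined.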 A number with no mark means an inactive call. The source made the active and inactive calls. Rule for the calls: active = growth percent below 10; inactive = the rest.

Test system: RXF 393 renal
Test: NCI-60 one-dose screen, 48 h (100 = growth as untreated, 0 = no growth, -100 = all killed)
Conditions: 10 µM unless noted

Which growth does the source give for `CCN1CCN(/C(=N\c2sc(-c3ccccc3)nc2-c2ccccc2)c2ccccc2)CC1` here?
Its growth is 72.1%.

Which growth does the source give for `CCCCN1C(=O)/C(=c2\sc3n(c2=O)C2C(NN=3)N(CC)C(=O)N2CC)c2cc(Cl)ccc21` (centres undefined) here?
The growth was 77%.

For `O=C1C2=C(C(=O)c3c(O)cccc31)C(c1ccco1)c1sc(=O)[nH]c1S2` (centres undefined), which growth is on record?
The growth was 32.5%.

Which growth does the source give for `COc1cc(/C=C/C(=O)c2ccc(C(F)(F)F)cc2)ccc1Oc1nc(NCCO)nc(N2CCOCC2)n1` here?
Its growth is 90.8%.

Which growth does the source give for `OC1CCN(CCCOc2c3ccc(Cl)cc3nc3c2oc2ccc(Cl)cc23)CC1` here?
The growth was -80.4% (active).

Which growth does the source give for `Nc1c(C(=O)Nc2ccc(Cl)cc2)sc2nc(-c3cnccn3)cc(-c3cccs3)c12` here?
The growth was 61.5%.

For `O=C(N/N=C/c1ccc([N+](=O)[O-])o1)c1[nH]c2ccc(Br)cc2c1-c1ccccc1`, which growth is on record?
The growth was 50.1%.

How did the growth turn out when `Cc1ccc(-c2nc(C(Cl)Cl)nc3cc(-c4ccccc4)nn23)cc1` was run?
Its growth is -63.8% (active).

Which growth does the source give for `CCOC(=O)c1c(NC(=O)c2cccc(C(F)(F)F)c2)sc2cc(O)ccc12` here?
Its growth is 113%.

For `OC1CCN(CCCOc2c3ccccc3nc3c2oc2ccccc23)CC1`, which growth is on record?
Its growth is -43.1% (active).

How did the growth turn out when `COc1ccc(C(=O)/C=C/c2ccc(OCc3ccc(Cl)cc3)c(OC)c2)cc1OC` was run?
Its growth is 96.2%.

Which growth does the source give for `CN(C)CCCNc1c2ccccc2nc2c1oc1ccc(Cl)cc12` here?
Its growth is -65.8% (active).

`COc1ccc(NC2=CC(=O)C(C)=C(C)C2=O)cc1` was tested. Which growth did it give?
Its growth is 102%.

For `COc1ccc(-n2c(SCC(=O)Nc3ccc(-c4nc5ccccc5[nH]4)cc3)nc3ccccc3c2=O)cc1`, which growth is on record?
Its growth is -39.1% (active).
